The panel holds about 83,000 compounds, 20% with a hit somewhere; the sample as a whole holds those more often.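 The test compound was applied at a single concentration to cells in 96-well plates for 48 hours, and percent growth was recorded.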 Active and inactive are the calls of the source. The calls were made as follows: active = growth percent below 10; inactive = the rest.
What was measured:
Assay in all cases: NCI-60 one-dose screen, 48 h (100 = growth as untreated, 0 = no growth, -100 = all killed)
Conditions in all cases: 10 µM
HCT-15 colon = tested on: HCT-15 colon
HT29 colon = tested on: HT29 colon
SNB-75 CNS = tested on: SNB-75 CNS
SNB-19 CNS = tested on: SNB-19 CNS
U251 CNS = tested on: U251 CNS
PC-3 prostate = tested on: PC-3 prostate
SK-MEL-5 melanoma = tested on: SK-MEL-5 melanoma
UACC-62 melanoma = tested on: UACC-62 melanoma
LOX IMVI melanoma = tested on: LOX IMVI melanoma
SK-MEL-28 melanoma = tested on: SK-MEL-28 melanoma
SK-MEL-2 melanoma = tested on: SK-MEL-2 melanoma
SN12C renal = tested on: SN12C renal
UO-31 renal = tested on: UO-31 renal
TK-10 renal = tested on: TK-10 renal
ACHN renal = tested on: ACHN renal
CAKI-1 renal = tested on: CAKI-1 renal
A498 renal = tested on: A498 renal
MOLT-4 leukemia = tested on: MOLT-4 leukemia
CCRF-CEM leukemia = tested on: CCRF-CEM leukemia

Measured: growth

O=c1c2cccc3c(Nc4ccc(Br)cn4)ccc(c32)c2nc3ccccc3n12
inactive: HCT-15 colon 72% | HT29 colon 94.6% | SNB-75 CNS 44% | SNB-19 CNS 85.9% | U251 CNS 93.6% | PC-3 prostate 76.7% | SK-MEL-5 melanoma 76.2% | UACC-62 melanoma 84.8% | LOX IMVI melanoma 87.2% | SK-MEL-28 melanoma 72.9% | SK-MEL-2 melanoma 108% | SN12C renal 92.3% | UO-31 renal 52.1% | TK-10 renal 78.1% | ACHN renal 90.2% | CAKI-1 renal 83.9% | A498 renal 93.9% | MOLT-4 leukemia 92.9%

O=C(c1ccc(Cl)cc1)c1no[n+]([O-])c1C(=O)c1ccc(Cl)cc1
inactive: HCT-15 colon 95.7% | HT29 colon 67.3% | SNB-75 CNS 97.9% | SNB-19 CNS 115% | U251 CNS 104% | PC-3 prostate 92.9% | SK-MEL-5 melanoma 98.3% | UACC-62 melanoma 118% | SK-MEL-28 melanoma 117% | SK-MEL-2 melanoma 92% | SN12C renal 86.4% | TK-10 renal 84.1% | ACHN renal 39.7% | MOLT-4 leukemia 68.2%
active: LOX IMVI melanoma -74.2% | UO-31 renal -94.9% | CAKI-1 renal -68.6% | CCRF-CEM leukemia -51.6%

COc1ccc(-c2cn[nH]c2-c2cc(OC)c(OC)c(OC)c2)cc1
inactive: HCT-15 colon 10.8% | SNB-75 CNS 44.7% | SNB-19 CNS 45.5% | U251 CNS 16.2% | PC-3 prostate 14.1% | UACC-62 melanoma 38% | LOX IMVI melanoma 27.3% | SK-MEL-28 melanoma 43.6% | SK-MEL-2 melanoma 29.2% | SN12C renal 26.3% | UO-31 renal 33% | ACHN renal 20.7% | CAKI-1 renal 17.4%
active: HT29 colon 3.22% | SK-MEL-5 melanoma -17.1% | A498 renal -12.1% | CCRF-CEM leukemia 6.38% | MOLT-4 leukemia 4.95%

O=C(NC1CCCC1)c1ccc(N2CCC(NCc3cccc(C(F)(F)F)c3)CC2)cc1
inactive: HCT-15 colon 77.8% | HT29 colon 36.7% | SNB-75 CNS 85.3% | SNB-19 CNS 105% | U251 CNS 82.9% | PC-3 prostate 83.3% | SK-MEL-5 melanoma 79.5% | UACC-62 melanoma 104% | LOX IMVI melanoma 89.7% | SK-MEL-28 melanoma 108% | SK-MEL-2 melanoma 108% | SN12C renal 94.2% | UO-31 renal 62.3% | TK-10 renal 101% | ACHN renal 97.9% | CAKI-1 renal 101% | CCRF-CEM leukemia 75.7% | MOLT-4 leukemia 70.2%

CCN(Cc1ccccc1)C1CCN(Cc2cc(Br)ccc2O)CC1
inactive: HCT-15 colon 50.1% | HT29 colon 13.3% | SNB-75 CNS 49.2% | SNB-19 CNS 65.7% | U251 CNS 43.9% | PC-3 prostate 45.7% | SK-MEL-5 melanoma 32.1% | UACC-62 melanoma 51.7% | LOX IMVI melanoma 54.9% | SK-MEL-28 melanoma 76.1% | SK-MEL-2 melanoma 69.7% | SN12C renal 44.8% | UO-31 renal 23.5% | ACHN renal 45.1% | CAKI-1 renal 44.7% | A498 renal 66.2% | CCRF-CEM leukemia 43.5% | MOLT-4 leukemia 61.2%

O=S(=O)(O)C1(O)CCCCC1
inactive: HCT-15 colon 87.3% | HT29 colon 59% | SNB-75 CNS 82.3% | SNB-19 CNS 87.8% | U251 CNS 99.3% | PC-3 prostate 77.6% | SK-MEL-5 melanoma 92.9% | UACC-62 melanoma 96.8% | LOX IMVI melanoma 97.7% | SK-MEL-28 melanoma 102% | SK-MEL-2 melanoma 90.1% | SN12C renal 99.3% | UO-31 renal 58.9% | ACHN renal 72.9% | CAKI-1 renal 76% | A498 renal 112% | CCRF-CEM leukemia 92.8% | MOLT-4 leukemia 87.9%

CCOC(=O)c1ccc(N(C=O)CCC(=O)CCl)cc1
inactive: HCT-15 colon 17.8% | SNB-75 CNS 26.5% | SNB-19 CNS 59.4% | PC-3 prostate 26% | UACC-62 melanoma 13% | SK-MEL-28 melanoma 34% | SK-MEL-2 melanoma 15.3%
active: HT29 colon 1.42% | U251 CNS 4.55% | SK-MEL-5 melanoma 2.68% | LOX IMVI melanoma 3.93% | SN12C renal 7.96% | UO-31 renal -86.3% | TK-10 renal -18% | ACHN renal -37.4% | CAKI-1 renal -19.9% | A498 renal -13.5% | CCRF-CEM leukemia -31.4% | MOLT-4 leukemia -13.7%

COc1ccc(-c2nsc3c2NC(=O)CC3c2cccc(Cl)c2)cc1 (stereo not drawn)
inactive: HCT-15 colon 27.7% | SNB-19 CNS 54.3% | U251 CNS 35% | PC-3 prostate 15.7% | SK-MEL-5 melanoma 23% | UACC-62 melanoma 41.6% | LOX IMVI melanoma 43.7% | SK-MEL-28 melanoma 49.8% | SN12C renal 47.8% | UO-31 renal 36.8% | TK-10 renal 34.9% | ACHN renal 49.9% | CAKI-1 renal 18.4% | A498 renal 17.8% | CCRF-CEM leukemia 13.8% | MOLT-4 leukemia 18.2%
active: HT29 colon 2.95% | SNB-75 CNS -0.284% | SK-MEL-2 melanoma -14.4%

Cc1cccc2c1O/C(=C\c1ncc([N+](=O)[O-])n1C)C2=O
active: HCT-15 colon 5.68% | HT29 colon -21% | SNB-75 CNS 8.32% | SNB-19 CNS -5.53% | U251 CNS -17.5% | PC-3 prostate -22.4% | SK-MEL-5 melanoma -92.2% | UACC-62 melanoma -66.3% | LOX IMVI melanoma -39.6% | SK-MEL-28 melanoma -17.8% | SK-MEL-2 melanoma -45.3% | SN12C renal -48.5% | UO-31 renal -38.9% | ACHN renal 4.76% | CAKI-1 renal -29.7% | A498 renal -72.7% | CCRF-CEM leukemia 5.23% | MOLT-4 leukemia -0.52%

FC(F)(F)c1ccc(-c2cnc(Cl)nc2NCc2cc(C(F)(F)F)cc(C(F)(F)F)c2)cc1
inactive: HT29 colon 21.3% | SNB-75 CNS 27.2% | SNB-19 CNS 14.8% | U251 CNS 10.7% | SK-MEL-5 melanoma 77.3% | SK-MEL-28 melanoma 46% | SN12C renal 12.4% | TK-10 renal 21.8% | MOLT-4 leukemia 21.1%
active: HCT-15 colon 8.09% | PC-3 prostate 4.94% | UACC-62 melanoma 6.65% | LOX IMVI melanoma -8.46% | SK-MEL-2 melanoma -21.6% | UO-31 renal -9.98% | ACHN renal 2.83% | CAKI-1 renal 1.18% | A498 renal -4.04%

Nc1ccccc1NC(=O)CCCCCCC(=O)Nc1ccc2c(c1)/C(=C/c1ccc[nH]1)C(=O)N2
inactive: HCT-15 colon 89.8% | HT29 colon 48.2% | SNB-19 CNS 49.8% | U251 CNS 20.5% | PC-3 prostate 29% | SK-MEL-5 melanoma 55.1% | UACC-62 melanoma 25.8% | LOX IMVI melanoma 43.9% | SK-MEL-28 melanoma 42.7% | SN12C renal 17.4% | UO-31 renal 29.1% | ACHN renal 77% | CAKI-1 renal 49.8%
active: SNB-75 CNS -2.9% | SK-MEL-2 melanoma -1.9% | A498 renal -0.734% | CCRF-CEM leukemia 5.46% | MOLT-4 leukemia 9.11%

COc1ccc(/C=C2\SC(=S)N(CCCN3CCOCC3)C2=O)c(OC)c1
inactive: HCT-15 colon 91.9% | HT29 colon 96.2% | SNB-75 CNS 99.4% | SNB-19 CNS 99.8% | U251 CNS 97.3% | PC-3 prostate 93.2% | SK-MEL-5 melanoma 90% | UACC-62 melanoma 90.8% | LOX IMVI melanoma 97.8% | SK-MEL-28 melanoma 106% | SK-MEL-2 melanoma 99% | SN12C renal 93.8% | UO-31 renal 86.8% | ACHN renal 98% | CAKI-1 renal 94.4% | A498 renal 102% | CCRF-CEM leukemia 75.7% | MOLT-4 leukemia 94.4%

COc1ccc(C(=O)/C=C/c2cc(-c3ccc(OC)c(OC)c3)n[nH]2)cc1OC
active: HCT-15 colon -68.1% | HT29 colon -61.1% | SNB-75 CNS -0.863% | SNB-19 CNS 2.04% | U251 CNS -94.5% | PC-3 prostate -36.2% | SK-MEL-5 melanoma 4.15% | LOX IMVI melanoma -86.8% | SK-MEL-28 melanoma -65.5% | SN12C renal -31.7% | UO-31 renal -95% | TK-10 renal -20.7% | ACHN renal -70.9% | CAKI-1 renal -24.4% | A498 renal -40.7% | MOLT-4 leukemia 1.44%
inactive: UACC-62 melanoma 16.3% | SK-MEL-2 melanoma 42.7%

CCOC(=O)c1cc(-c2ccccc2)nc(N)n1
inactive: HCT-15 colon 94.9% | HT29 colon 119% | SNB-75 CNS 84.7% | SNB-19 CNS 92% | U251 CNS 98.3% | PC-3 prostate 96.6% | SK-MEL-5 melanoma 100% | UACC-62 melanoma 99.9% | LOX IMVI melanoma 101% | SK-MEL-28 melanoma 111% | SK-MEL-2 melanoma 110% | SN12C renal 94.6% | UO-31 renal 79.1% | ACHN renal 92.7% | CAKI-1 renal 94% | A498 renal 86.5% | CCRF-CEM leukemia 98.7% | MOLT-4 leukemia 108%

O=C(OCc1ncc(-c2ccc(C(F)(F)F)cc2)c(NC2CCCCCC2)n1)c1c(F)c(F)c(F)c(F)c1F
inactive: HCT-15 colon 89.3% | HT29 colon 43.1% | SNB-75 CNS 76.1% | SNB-19 CNS 73.8% | U251 CNS 46.8% | PC-3 prostate 28.6% | SK-MEL-5 melanoma 36.4% | UACC-62 melanoma 36.6% | LOX IMVI melanoma 57.5% | SK-MEL-28 melanoma 47.4% | SK-MEL-2 melanoma 54.6% | SN12C renal 54.1% | UO-31 renal 28.3% | TK-10 renal 63.2% | ACHN renal 27.8% | CAKI-1 renal 89.6% | A498 renal 102% | MOLT-4 leukemia 79.1%

Nc1ncc(-c2ccc(C(F)(F)F)cc2)c(NC2CCCCCC2)n1
active: SK-MEL-5 melanoma 3.53% | UACC-62 melanoma 0.46% | SK-MEL-2 melanoma 0.455%
inactive: HCT-15 colon 73.7% | HT29 colon 31.5% | SNB-75 CNS 57.8% | SNB-19 CNS 49.9% | U251 CNS 22.5% | PC-3 prostate 12% | LOX IMVI melanoma 48% | SK-MEL-28 melanoma 33.7% | SN12C renal 29.9% | UO-31 renal 23.6% | TK-10 renal 36.9% | ACHN renal 16.4% | CAKI-1 renal 55.8% | A498 renal 58.8% | MOLT-4 leukemia 57.5%

CCCCCCCCCCCCCCCC(=O)N1CCN(C)CC1
active: LOX IMVI melanoma -38.1%
inactive: HCT-15 colon 73.2% | HT29 colon 51.1% | SNB-75 CNS 88.8% | SNB-19 CNS 105% | U251 CNS 78.7% | PC-3 prostate 68.8% | SK-MEL-5 melanoma 81.7% | UACC-62 melanoma 88.8% | SK-MEL-28 melanoma 88.7% | SK-MEL-2 melanoma 86.5% | SN12C renal 74.6% | UO-31 renal 40.5% | ACHN renal 81.8% | CAKI-1 renal 69.9% | A498 renal 92.3% | CCRF-CEM leukemia 34.9% | MOLT-4 leukemia 61.4%

Source: PubChem BioAssay (NCI)
